Results reported in PubChem BioAssay AID720507 (National Center for Advancing Translational Sciences (NCATS), 2013).
Out of some 2,300 compounds screened, about 140 (6.1%) were called active. Not shown: some 18% with an inconclusive outcome. Calls come from the whole dose curve; as a rule, active = well fitted activation curve with a large enough effect; inconclusive = small, poorly fitted or top-dose-only effect; inactive = flat fitted curve, though single readings scatter. These entries were drawn from the full list.

molecular target: D(2) dopamine receptor (Homo sapiens) (UniProt P14416); experiment: qHTS of D3 Dopamine Receptor Agonist: D2 Dopamine Receptor B-arrestin Agonist Counterscreen; conditions: DiscoveRx PathHunter D2 beta-arrestin, luminescence, 90 min; series mostly up to 76.9 µM; activation: at the top concentration; note: nearly all actives have a fitted effect of over 70% in size; for activation: % of control where 0% means no effect
Text: D3 DARs represent a very important target for the treatment of several neuropsychiatric disorders. Indeed, one of the most promising therapeutic applications for the D3 DAR is in the area of addiction and related disorders. […] These findings have been observed with a number of addictive substances including cocaine, amphetamine, nicotine, and alcohol. […] Increased D3 DAR activity can thus lead to neuroprotective and neurorestorative actions in the CNS. […] This assay is used to profile the activity of the identified D3 dopamine receptor agonist against the D2 dopamine receptor. Greater than 10% of the maximum dopamine agonist response is desired for this assay. NIH Molecular Libraries Probe Production Centers Network [MLPCN] NIH Chemical Genomics Center [NCGC] MLPCN Grant: NS064831 Assay Submitter (PI): David Sibley
DiscoveRx D2 cells were thawed from frozen stock and seeded at 2,100 cells/ 3 uL/well media (DiscoveRx Plating Reagent 2) with MultiDrop Combi dispenser (Thermo Scientific, Logan, UT) onto white tissue culture treated 1536-well Aurora plates (Brooks Automation, Chelmsford, MA) and allowed to attach overnight at 37 deg C, 5% CO2. Next, 23 nL/well of compound solutions in DMSO were added with a pintool transfer (Kalypsis, San Diego, CA). […] The rest of the plate was dispensed with buffer only, 1 uL/well as well. The cells were stimulated by compounds or dopamine control for 90 minutes at 37 deg C, 5% CO2, after which 1.5 ul/well of DiscoveRx detection reagent was added with BioRAPTR FRD dispenser. The detection reagent was prepared by mixing of Galacton Star Substrate, Emerald II solution and PathHunter buffer (supplied by the assay kit) together at 1:5:19 proportion accordingly just prior to dispensing. The plates were incubated at ambient temperature for 1 hour and then the luminescent signal was read on ViewLux plate reader (PerkinElmer, Waltham, MA).
Potency is the fitted concentration of half-maximal effect.

D(2) dopamine receptor (Homo sapiens), sequence (P14416 whole entry, looked up): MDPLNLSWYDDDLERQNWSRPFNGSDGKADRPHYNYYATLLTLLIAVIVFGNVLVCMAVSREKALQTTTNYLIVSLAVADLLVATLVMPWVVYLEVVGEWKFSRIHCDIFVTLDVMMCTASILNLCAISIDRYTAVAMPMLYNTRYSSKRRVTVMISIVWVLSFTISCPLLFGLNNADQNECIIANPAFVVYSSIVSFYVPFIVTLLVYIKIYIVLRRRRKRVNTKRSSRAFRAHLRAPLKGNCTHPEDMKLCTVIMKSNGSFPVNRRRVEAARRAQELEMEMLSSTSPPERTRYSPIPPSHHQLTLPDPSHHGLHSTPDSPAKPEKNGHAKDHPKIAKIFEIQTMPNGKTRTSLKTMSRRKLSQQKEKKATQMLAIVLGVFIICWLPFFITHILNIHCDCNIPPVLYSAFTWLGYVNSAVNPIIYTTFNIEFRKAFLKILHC

| Structure (SMILES) | activation | Potency |
| --- | --- | --- |
| O=C(OCc1nc2ccccc2[nH]1)C1CCCCC1 | 10.5% (inactive) |  |
| Cc1cc(C(=O)NNC(=O)c2ccccc2O)c(C)o1 | -1.85% (inactive) |  |
| CC(C)(C)C(=O)OCc1nc(-c2ccc(O)c(O)c2)cs1 |  | 28.2 µM (active) |
| O=C(CC1NCCc2ccccc21)Nc1cccc(Cl)c1 (centres undefined) | -6.22% (inactive) |  |
| CC(=C1C(=O)c2ccccc2C1=O)N1CCN(c2ccccn2)CC1 | 24.7% (inactive) |  |
| CC(C)(C)n1ncc2c(=O)n(Cc3c(Cl)cccc3Br)cnc21 | 6.34% (inactive) |  |
| CCCCC(=O)NNC(=S)NC(=O)C(c1ccccc1)c1ccccc1 | -7.08% (inactive) |  |
| CC(=O)Nc1ccc(OCC(O)CN2CCN(c3ccccc3Cl)CC2)cc1 (centres undefined) | 18.5% (inactive) |  |
| Cc1cccc(OCC(=O)NCC(=O)N/N=C/c2ccc(N(C)C)cc2)c1 | -2.06% (inactive) |  |
| CCC(CC)NC(=O)/C=C/c1cccc([N+](=O)[O-])c1 | -0.402% (inactive) |  |
| O=C1C=C(c2cccc(Br)c2)C[C@@H](c2ccc(F)cc2)C1 | -3.31% (inactive) |  |
| CCn1cc(C(=O)N2CCN(Cc3ccc4c(c3)OCO4)CC2)c2cc(OC)c(OC)cc2c1=O | 18.8% (inactive) |  |
| O=C(c1ccccc1)c1ccc(OCC(O)CN2CCCC2)cc1 (centres undefined) | -1.06% (inactive) |  |
| CC(C)CCN1CCN(Cc2cn[nH]c2C2CCCCC2)CC1CCO (centres undefined) | 3.55% (inactive) |  |
| OCC1(Cc2ccccc2)CCN(Cc2cc3ccccc3o2)CC1 |  | 25.1 µM (active) |
| CC(OC(=O)/C=C/c1ccccc1)C(=O)NC1CCCCC1C (centres undefined) | 2.72% (inactive) |  |
| CC(CCc1ccccc1)NCC(O)c1cccc([N+](=O)[O-])c1 (centres undefined) | 11.9% (inactive) |  |

| Structure (SMILES) | activation | Potency |
| --- | --- | --- |
| O=C1CC[C@H](O)CCN1[C@H](CSc1ccc(Br)cc1)Cc1ccccc1 | 0.237% (inactive) |  |
| Cc1cc(C)c(/C=C2\C(=O)Nc3ccccc32)[nH]1 | -6.49% (inactive) |  |
| CC(C)c1ccc(OCC(O)CN2CCN(c3ccccn3)CC2)cc1 (centres undefined) |  | 39.8 µM (active) |
| CCn1c(=O)n(CC)c2cc(N3CCCC3)c(NC(=O)c3ccccc3Br)cc21 | 2.89% (inactive) |  |
| Cc1ccccc1Nc1nc(N)nc(CN2CCN(c3ccccn3)CC2)n1 | -0.216% (inactive) |  |
| OC(COc1ccc2c(c1)CCC2)CN1CCN(c2cccc(Cl)c2)CC1 (centres undefined) | 27.5% (inactive) |  |
| CCCN1CC=C2C(C#N)=C(N)C(C#N)(C#N)C(c3cc(OC)ccc3OC)C2C1 (centres undefined) | -1.56% (inactive) |  |
| COc1cccc(NC(=O)C2CCCN(c3ncnc4c3nc3n4CCCCC3)C2)c1 (centres undefined) | -3.08% (inactive) |  |
| OC(COCc1ccco1)CN1CCN(c2ccccc2)CC1 (centres undefined) | 18.6% (inactive) |  |
| CN(C)CCOC(=O)C(c1ccccc1)C1(O)CCCC1 (centres undefined) | -3.98% (inactive) |  |
| O=C(CN1CCN(c2ncccn2)CC1)Nc1ccccc1C(F)(F)F | 17.1% (inactive) |  |
| CNCC(O)c1ccc(O)c(O)c1 (centres undefined) |  | 17.8 µM (active) |
| O=C(CCCn1c(=O)[nH]c2cc(Cl)ccc2c1=O)NCCN1CCN(c2ccccc2)CC1 | 10.7% (inactive) |  |
| Cc1ccccc1OCC(O)CN1CCN(c2ccccn2)CC1 (centres undefined) | 7.71% (inactive) |  |
| COc1ccc(C2NC(=O)C(=O)/C2=C(\O)c2ccc(Cl)cc2)cc1OC (centres undefined) | -3.12% (inactive) |  |
| O=C(CCn1c(=O)[nH]c2ccccc2c1=O)NCCCN1CCN(c2cccc(Cl)c2)CC1 | 12.8% (inactive) |  |
| Cn1c(C(=O)NCCCN2CCN(c3cccc(Cl)c3)CC2)cc2c(=O)n(C)c3ccccc3c21 | 9.01% (inactive) |  |
